Assay results published in PMC7862700, “An all-to-all approach to the identification of sequence-specific readers for epigenetic DNA modifications on cytosine”.

How the values were obtained:
Test in all cases: DAPPL (digital affinity profiling via proximity ligation, sequencing); 10 mM Tris-HCl pH 7.5, 50 mM NaCl, 1 mM DTT, 4% glycerol, room temperature, 30 min; GST-TFs on glutathione beads, 16-mer random dsDNA library, 0.1% formaldehyde crosslink after washing; high values mean tight binding
Conditions in all cases: protein: recombinant; tags: N-terminal GST; dsDNA, one strand shown
FLI1 = target: T1, FLI1 (Homo sapiens, UniProt Q01543 1-452)
T1 sequence: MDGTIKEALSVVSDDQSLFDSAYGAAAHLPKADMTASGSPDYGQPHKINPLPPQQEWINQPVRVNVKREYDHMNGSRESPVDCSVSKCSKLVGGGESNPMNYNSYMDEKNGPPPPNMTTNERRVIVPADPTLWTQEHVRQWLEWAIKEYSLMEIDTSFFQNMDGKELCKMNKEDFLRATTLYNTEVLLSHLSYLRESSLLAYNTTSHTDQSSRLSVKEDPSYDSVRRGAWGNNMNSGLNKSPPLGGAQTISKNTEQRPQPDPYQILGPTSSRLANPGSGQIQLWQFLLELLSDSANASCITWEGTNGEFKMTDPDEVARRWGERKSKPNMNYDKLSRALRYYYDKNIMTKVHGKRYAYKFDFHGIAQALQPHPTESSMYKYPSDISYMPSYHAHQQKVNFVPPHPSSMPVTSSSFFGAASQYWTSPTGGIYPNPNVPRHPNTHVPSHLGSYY
Procedure, shortened: (§1)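 Yeast served to express human transcription factors as GST fusions, which were then captured on glutathione beads and labelled with DNA barcodes. Pooled with a tag-only sample, they were incubated with 200 nmole of a 16-mer random double-stranded DNA library for 30 min at room temperature in Tris/NaCl/DTT/glycerol buffer, washed, crosslinked with 0.1% formaldehyde, ligated by proximity, amplified by PCR and sequenced. Dividing each hexamer's read frequency for a factor by its frequency for the tag-only sample gives the binding signal.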

GABPA = target: T2, GABPA (Homo sapiens, UniProt Q06546 1-454)
T2 sequence: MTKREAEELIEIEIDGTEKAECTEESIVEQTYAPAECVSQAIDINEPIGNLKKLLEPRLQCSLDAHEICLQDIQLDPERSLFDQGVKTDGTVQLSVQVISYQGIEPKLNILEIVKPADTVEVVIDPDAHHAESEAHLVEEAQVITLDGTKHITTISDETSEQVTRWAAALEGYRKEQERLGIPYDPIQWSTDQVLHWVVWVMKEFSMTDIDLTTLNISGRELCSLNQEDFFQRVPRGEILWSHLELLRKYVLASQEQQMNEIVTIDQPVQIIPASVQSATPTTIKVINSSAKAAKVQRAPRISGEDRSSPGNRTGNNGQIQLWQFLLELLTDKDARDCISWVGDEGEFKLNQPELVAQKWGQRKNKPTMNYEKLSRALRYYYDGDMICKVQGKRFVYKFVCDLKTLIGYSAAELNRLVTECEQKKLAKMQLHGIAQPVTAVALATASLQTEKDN
Procedure, shortened: as §1

ELF1 = ELF1 (Homo sapiens, UniProt P32519 1-619)
Procedure, shortened: as §1

SPIB = SPIB (Homo sapiens, UniProt Q01892 1-262)
Procedure, shortened: as §1

ELF4 = ELF4 (Homo sapiens, UniProt Q99607 1-663)
Procedure, shortened: as §1

ETV2 = target: T3, ETV2 (Homo sapiens, UniProt O00321 1-342)
T3 sequence: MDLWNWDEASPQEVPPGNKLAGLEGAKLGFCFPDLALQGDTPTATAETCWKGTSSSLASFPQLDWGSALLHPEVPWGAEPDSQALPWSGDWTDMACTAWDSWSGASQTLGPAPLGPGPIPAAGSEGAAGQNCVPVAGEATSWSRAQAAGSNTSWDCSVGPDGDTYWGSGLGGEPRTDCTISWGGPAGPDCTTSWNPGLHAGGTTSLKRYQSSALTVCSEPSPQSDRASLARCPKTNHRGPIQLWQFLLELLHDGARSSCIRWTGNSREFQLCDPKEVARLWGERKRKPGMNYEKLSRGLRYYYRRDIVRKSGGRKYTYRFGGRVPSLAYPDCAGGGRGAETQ
Procedure, shortened: as §1

ELF3 = target: T4, ELF3 (Homo sapiens, UniProt P78545 1-371)
T4 sequence: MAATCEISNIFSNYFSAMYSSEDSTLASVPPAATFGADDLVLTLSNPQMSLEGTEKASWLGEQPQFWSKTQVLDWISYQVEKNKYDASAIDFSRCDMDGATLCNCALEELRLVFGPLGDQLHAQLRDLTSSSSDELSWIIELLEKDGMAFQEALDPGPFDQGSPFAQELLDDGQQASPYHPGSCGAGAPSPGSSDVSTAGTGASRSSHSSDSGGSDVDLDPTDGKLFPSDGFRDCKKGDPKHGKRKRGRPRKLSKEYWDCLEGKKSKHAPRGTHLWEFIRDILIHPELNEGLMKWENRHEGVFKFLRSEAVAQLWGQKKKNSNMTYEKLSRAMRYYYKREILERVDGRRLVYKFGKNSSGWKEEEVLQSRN
Procedure, shortened: as §1

ETV1 = ETV1 (Homo sapiens, UniProt P50549 1-477)
Procedure, shortened: as §1

ERF = target: T5, ERF (Homo sapiens, UniProt P50548 1-548)
T5 sequence: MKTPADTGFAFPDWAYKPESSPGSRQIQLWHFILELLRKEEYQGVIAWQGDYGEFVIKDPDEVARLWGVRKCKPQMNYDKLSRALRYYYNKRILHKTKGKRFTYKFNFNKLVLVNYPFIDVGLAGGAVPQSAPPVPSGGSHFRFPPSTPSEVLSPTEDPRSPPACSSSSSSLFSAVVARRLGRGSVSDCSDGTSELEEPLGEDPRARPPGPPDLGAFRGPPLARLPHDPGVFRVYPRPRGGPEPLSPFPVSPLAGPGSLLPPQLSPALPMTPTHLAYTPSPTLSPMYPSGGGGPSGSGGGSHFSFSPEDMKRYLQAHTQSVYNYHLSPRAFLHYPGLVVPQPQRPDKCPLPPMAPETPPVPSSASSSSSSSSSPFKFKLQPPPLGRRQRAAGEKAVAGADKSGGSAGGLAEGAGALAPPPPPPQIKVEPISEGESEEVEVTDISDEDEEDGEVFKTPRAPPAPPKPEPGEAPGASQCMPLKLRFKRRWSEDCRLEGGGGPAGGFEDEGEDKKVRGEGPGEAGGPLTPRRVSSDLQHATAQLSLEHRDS
Procedure, shortened: as §1

ETV3L = target: T6, ETV3L (Homo sapiens, UniProt Q6ZN32 1-361)
T6 sequence: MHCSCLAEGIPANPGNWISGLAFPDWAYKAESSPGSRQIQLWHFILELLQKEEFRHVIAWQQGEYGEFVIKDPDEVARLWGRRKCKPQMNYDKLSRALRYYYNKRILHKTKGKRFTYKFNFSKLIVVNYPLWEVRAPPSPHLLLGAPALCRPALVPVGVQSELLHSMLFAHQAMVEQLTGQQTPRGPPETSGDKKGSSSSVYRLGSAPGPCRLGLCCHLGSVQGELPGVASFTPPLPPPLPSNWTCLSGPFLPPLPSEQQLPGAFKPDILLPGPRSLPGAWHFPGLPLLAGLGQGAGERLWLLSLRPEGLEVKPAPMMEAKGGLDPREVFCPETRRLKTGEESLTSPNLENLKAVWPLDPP
Procedure, shortened: as §1

ETV7 = target: T7, ETV7 (Homo sapiens, UniProt Q9Y603 1-341)
T7 sequence: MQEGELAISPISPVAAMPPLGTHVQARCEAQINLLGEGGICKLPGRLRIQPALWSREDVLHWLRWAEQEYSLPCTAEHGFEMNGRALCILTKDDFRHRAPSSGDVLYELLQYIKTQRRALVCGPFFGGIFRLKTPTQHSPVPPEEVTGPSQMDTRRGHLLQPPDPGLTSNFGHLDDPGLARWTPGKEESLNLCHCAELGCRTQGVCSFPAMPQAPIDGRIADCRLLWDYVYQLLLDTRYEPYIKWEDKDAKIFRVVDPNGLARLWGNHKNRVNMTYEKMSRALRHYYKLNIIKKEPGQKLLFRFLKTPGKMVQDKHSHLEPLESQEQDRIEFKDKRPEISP
Procedure, shortened: as §1

ETV6 = ETV6 (Homo sapiens, UniProt P41212 1-452)
Procedure, shortened: as §1

ERG = target: T8, ERG (Homo sapiens, UniProt P11308 1-479)
T8 sequence: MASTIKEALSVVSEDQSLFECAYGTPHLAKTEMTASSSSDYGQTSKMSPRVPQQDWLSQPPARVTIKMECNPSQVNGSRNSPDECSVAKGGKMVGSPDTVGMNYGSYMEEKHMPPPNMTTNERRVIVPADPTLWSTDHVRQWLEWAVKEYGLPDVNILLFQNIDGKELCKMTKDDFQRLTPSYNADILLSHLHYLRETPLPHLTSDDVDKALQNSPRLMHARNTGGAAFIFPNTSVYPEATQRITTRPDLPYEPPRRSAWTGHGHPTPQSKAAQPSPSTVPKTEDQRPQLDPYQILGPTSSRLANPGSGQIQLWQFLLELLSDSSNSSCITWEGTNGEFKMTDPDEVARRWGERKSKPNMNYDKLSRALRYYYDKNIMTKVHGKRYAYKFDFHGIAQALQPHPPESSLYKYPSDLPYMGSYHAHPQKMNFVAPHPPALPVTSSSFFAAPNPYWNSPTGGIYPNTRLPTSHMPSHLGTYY
Procedure, shortened: as §1

EHF = target: T9, EHF (Homo sapiens, UniProt Q9NZC4 1-300)
T9 sequence: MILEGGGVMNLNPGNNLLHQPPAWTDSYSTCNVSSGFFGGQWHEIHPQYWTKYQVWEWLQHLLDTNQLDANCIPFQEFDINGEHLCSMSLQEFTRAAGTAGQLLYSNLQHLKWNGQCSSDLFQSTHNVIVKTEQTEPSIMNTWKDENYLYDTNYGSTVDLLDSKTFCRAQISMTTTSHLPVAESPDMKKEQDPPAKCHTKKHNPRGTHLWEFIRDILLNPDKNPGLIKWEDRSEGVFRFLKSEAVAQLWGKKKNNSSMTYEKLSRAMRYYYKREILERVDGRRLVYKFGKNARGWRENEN
Procedure, shortened: as §1

SPI1 = SPI1 (Homo sapiens, UniProt P17947 1-270)
Procedure, shortened: as §1

ELK3 = target: T10, ELK3 (Homo sapiens, UniProt P41970 1-407)
T10 sequence: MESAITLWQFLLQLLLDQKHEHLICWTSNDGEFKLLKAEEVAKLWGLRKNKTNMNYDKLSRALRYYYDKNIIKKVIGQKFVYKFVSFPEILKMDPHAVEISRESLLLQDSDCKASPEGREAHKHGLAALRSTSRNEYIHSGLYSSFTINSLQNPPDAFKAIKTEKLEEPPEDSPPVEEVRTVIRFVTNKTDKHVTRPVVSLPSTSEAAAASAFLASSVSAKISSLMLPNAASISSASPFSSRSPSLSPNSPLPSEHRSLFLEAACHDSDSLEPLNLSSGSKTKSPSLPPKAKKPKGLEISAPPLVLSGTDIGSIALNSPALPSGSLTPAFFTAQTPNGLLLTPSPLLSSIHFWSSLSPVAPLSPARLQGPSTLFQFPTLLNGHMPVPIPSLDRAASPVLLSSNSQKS
Procedure, shortened: as §1

SPIC = target: T11, SPIC (Homo sapiens, UniProt Q8N5J4 1-248)
T11 sequence: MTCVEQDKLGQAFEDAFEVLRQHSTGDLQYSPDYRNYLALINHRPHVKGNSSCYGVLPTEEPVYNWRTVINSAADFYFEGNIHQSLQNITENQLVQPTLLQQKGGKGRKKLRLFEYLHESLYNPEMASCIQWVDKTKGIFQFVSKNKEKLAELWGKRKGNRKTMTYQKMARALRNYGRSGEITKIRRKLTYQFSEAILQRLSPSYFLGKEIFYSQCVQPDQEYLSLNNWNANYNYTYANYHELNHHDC
Procedure, shortened: as §1

Sequence of ETV1 (P50549 whole entry): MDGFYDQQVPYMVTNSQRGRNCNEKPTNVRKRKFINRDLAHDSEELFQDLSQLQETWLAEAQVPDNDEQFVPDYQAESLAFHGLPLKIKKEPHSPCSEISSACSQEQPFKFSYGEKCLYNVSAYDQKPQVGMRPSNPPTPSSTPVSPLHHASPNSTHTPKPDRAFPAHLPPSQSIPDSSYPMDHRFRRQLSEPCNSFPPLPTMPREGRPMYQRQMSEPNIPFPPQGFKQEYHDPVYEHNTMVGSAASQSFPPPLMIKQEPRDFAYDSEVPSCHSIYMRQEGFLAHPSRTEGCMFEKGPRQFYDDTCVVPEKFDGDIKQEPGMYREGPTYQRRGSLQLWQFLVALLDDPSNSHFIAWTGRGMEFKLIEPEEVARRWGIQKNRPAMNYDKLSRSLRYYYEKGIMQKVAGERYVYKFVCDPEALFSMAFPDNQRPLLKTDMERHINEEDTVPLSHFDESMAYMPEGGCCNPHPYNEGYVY
Sequence of ELF1 (P32519 whole entry): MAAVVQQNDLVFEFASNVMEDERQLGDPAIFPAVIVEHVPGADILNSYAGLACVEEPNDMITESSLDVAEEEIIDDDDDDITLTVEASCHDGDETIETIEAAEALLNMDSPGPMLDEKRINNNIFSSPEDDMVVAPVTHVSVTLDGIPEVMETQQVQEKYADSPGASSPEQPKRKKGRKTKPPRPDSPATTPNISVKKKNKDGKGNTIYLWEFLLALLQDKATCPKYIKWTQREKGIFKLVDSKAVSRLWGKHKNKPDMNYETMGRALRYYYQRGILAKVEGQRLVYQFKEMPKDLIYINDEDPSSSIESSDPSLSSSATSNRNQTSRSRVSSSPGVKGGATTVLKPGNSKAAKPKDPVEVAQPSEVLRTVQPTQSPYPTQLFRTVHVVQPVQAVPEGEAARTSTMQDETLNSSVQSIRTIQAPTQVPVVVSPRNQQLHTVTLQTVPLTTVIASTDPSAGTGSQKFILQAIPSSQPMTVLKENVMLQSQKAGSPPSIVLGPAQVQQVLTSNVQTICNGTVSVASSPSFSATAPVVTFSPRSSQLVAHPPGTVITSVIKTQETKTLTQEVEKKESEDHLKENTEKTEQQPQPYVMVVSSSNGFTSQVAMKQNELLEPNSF
Sequence of SPIB (Q01892 whole entry): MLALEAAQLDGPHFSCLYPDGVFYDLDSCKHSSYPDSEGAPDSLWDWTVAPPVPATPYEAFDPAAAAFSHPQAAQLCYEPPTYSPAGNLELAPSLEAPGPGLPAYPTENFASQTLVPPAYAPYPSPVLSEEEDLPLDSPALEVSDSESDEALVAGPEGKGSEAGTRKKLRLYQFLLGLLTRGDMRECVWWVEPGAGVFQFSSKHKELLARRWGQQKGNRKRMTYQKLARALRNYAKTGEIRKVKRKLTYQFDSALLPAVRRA
Sequence of ETV6 (P41212 whole entry): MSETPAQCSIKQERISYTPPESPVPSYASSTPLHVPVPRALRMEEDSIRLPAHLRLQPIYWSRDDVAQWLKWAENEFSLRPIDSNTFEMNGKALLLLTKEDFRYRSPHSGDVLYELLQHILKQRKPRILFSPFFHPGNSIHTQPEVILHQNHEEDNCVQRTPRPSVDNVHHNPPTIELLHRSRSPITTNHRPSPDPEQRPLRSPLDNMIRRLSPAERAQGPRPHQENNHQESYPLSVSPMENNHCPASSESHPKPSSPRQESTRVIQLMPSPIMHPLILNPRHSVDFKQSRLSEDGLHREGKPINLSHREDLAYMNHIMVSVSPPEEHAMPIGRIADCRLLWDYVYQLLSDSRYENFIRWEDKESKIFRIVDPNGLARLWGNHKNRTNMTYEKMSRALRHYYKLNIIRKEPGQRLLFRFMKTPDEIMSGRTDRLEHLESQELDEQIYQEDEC
Sequence of ELF4 (Q99607 whole entry): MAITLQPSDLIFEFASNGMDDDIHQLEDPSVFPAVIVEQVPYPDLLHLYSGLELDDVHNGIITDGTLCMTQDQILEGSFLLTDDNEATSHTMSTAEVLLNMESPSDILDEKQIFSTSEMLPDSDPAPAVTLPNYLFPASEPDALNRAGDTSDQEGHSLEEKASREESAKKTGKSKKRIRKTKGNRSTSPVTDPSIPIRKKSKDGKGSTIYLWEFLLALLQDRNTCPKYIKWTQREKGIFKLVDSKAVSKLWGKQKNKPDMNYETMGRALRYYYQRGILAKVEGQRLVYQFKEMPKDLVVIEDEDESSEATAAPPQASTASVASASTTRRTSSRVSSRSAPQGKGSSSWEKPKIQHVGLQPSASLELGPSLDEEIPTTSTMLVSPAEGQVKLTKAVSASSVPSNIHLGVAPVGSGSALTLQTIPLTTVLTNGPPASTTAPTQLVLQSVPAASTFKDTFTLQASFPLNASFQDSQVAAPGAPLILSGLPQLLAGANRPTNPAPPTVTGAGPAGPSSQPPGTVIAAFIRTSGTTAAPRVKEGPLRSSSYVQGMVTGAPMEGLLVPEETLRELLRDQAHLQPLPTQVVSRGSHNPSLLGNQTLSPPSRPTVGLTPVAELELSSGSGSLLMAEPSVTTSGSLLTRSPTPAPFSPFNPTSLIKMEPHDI

**Q.** CGTACG was tested. Which binding signal (FLI1) did it give?
**A.** 1 fold enrichment (6-mer frequency, TF over GST control)

**Q.** What about the binding signal (GABPA) of the same sequence?
**A.** 1.03 fold enrichment (6-mer frequency, TF over GST control)

**Q.** What about the binding signal (ELF1) of the same sequence?
**A.** 1.07 fold enrichment (6-mer frequency, TF over GST control)

**Q.** What about the binding signal (SPIB) of the same sequence?
**A.** 1.01 fold enrichment (6-mer frequency, TF over GST control)

**Q.** What about the binding signal (ELF4) of the same sequence?
**A.** 1.07 fold enrichment (6-mer frequency, TF over GST control)

**Q.** And the binding signal (ETV2)?
**A.** 1.19 fold enrichment (6-mer frequency, TF over GST control)

**Q.** What about the binding signal (ELF3) of the same sequence?
**A.** 1.01 fold enrichment (6-mer frequency, TF over GST control)

**Q.** And the binding signal (ETV1)?
**A.** 1.1 fold enrichment (6-mer frequency, TF over GST control)

**Q.** And the binding signal (ERF)?
**A.** 1.04 fold enrichment (6-mer frequency, TF over GST control)

**Q.** What about the binding signal (ETV3L) of the same sequence?
**A.** 1.08 fold enrichment (6-mer frequency, TF over GST control)

**Q.** What about the binding signal (ETV7) of the same sequence?
**A.** 1.06 fold enrichment (6-mer frequency, TF over GST control)

**Q.** What about the binding signal (ETV6) of the same sequence?
**A.** 1.06 fold enrichment (6-mer frequency, TF over GST control)

**Q.** For GTCGAC, which binding signal (FLI1) is on record?
**A.** 1.04 fold enrichment (6-mer frequency, TF over GST control)

**Q.** And the binding signal (GABPA)?
**A.** 1.02 fold enrichment (6-mer frequency, TF over GST control)

**Q.** And the binding signal (ERG)?
**A.** 1.07 fold enrichment (6-mer frequency, TF over GST control)

**Q.** What about the binding signal (EHF) of the same sequence?
**A.** 1.01 fold enrichment (6-mer frequency, TF over GST control)

**Q.** What about the binding signal (SPI1) of the same sequence?
**A.** 1.08 fold enrichment (6-mer frequency, TF over GST control)

**Q.** What about the binding signal (ELK3) of the same sequence?
**A.** 1.06 fold enrichment (6-mer frequency, TF over GST control)

**Q.** And the binding signal (SPIC)?
**A.** 1.07 fold enrichment (6-mer frequency, TF over GST control)

**Q.** What about the binding signal (ETV2) of the same sequence?
**A.** 1.02 fold enrichment (6-mer frequency, TF over GST control)

**Q.** What about the binding signal (ETV1) of the same sequence?
**A.** 1 fold enrichment (6-mer frequency, TF over GST control)

**Q.** And the binding signal (ERF)?
**A.** 1.07 fold enrichment (6-mer frequency, TF over GST control)
